From PubChem BioAssay (Tox21)
Several values for one entry are separate records, joined by “and”; a condition that tells them apart may be missing. Equal values may be shown once. Records with an inconclusive call do not appear. A call without a number means that no potency is given here. Activity calls are given as the source filed them. Calls come from the whole dose curve; as a rule, active = well fitted inhibition curve with a large enough effect in the repeat runs; inconclusive = weak or mixed curves; inactive = flat fitted curve, though single readings scatter.

These molecules were tested against Voltage-gated inwardly rectifying potassium channel KCNH2 (Homo sapiens) (UniProt Q12809) (assay: Human Ether-a-go-go-Related Gene (hERG) channel small molecule antagonists: fluorescence cell-based qHTS assay (AID 1671200; note: nearly all actives have a fitted effect of over 50% in size)). Details: hERG-U2OS cells, FluxOR thallium flux fluorescence; series mostly up to 76.8 µM.
Voltage-gated inwardly rectifying potassium channel KCNH2 (Homo sapiens), sequence (Q12809 whole entry, looked up): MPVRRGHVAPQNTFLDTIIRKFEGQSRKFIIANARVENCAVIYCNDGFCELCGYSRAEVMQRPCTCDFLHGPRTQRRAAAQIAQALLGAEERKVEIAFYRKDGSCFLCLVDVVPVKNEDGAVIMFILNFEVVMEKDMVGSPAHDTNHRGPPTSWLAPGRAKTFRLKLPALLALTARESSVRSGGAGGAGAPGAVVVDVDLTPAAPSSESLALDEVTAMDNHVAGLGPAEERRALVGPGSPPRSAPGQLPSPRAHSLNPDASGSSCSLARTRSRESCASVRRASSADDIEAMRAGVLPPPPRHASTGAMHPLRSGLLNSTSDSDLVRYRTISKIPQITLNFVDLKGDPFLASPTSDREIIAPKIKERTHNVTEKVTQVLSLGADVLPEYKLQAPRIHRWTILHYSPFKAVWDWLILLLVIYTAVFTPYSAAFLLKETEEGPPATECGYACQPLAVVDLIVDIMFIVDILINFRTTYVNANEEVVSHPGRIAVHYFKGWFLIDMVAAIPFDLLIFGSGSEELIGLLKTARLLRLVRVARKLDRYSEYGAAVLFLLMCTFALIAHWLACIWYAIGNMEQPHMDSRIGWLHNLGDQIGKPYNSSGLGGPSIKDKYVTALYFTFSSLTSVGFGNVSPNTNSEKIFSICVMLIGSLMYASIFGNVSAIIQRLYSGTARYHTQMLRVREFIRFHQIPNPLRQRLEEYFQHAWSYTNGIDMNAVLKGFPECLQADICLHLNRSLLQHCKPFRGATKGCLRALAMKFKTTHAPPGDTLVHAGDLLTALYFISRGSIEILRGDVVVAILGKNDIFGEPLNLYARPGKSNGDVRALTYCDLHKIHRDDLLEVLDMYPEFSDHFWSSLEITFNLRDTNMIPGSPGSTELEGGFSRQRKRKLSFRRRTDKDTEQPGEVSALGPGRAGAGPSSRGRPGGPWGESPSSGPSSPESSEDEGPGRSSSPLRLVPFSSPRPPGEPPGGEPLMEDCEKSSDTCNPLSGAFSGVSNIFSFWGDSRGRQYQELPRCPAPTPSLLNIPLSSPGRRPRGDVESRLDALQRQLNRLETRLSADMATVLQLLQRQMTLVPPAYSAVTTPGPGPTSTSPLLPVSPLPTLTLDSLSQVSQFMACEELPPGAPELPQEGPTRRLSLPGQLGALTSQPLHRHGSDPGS
Summary of the method: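 Thallium flux as potassium surrogate: FluxOR II dye loaded 1 h at room temperature into hERG-expressing U2OS cells, then stimulus buffer added after 10 min. Kinetic 480 nm excitation/540 nm emission read, 2 min.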
Potency is the fitted concentration of half-maximal effect.

| SMILES | Potency |
| --- | --- |
| CCCC1CCC(=O)CC1 | inactive |
| c1ccc(SSc2ccccc2)cc1 | inactive |
| OC[C@H]1O[C@H](O[C@H]2O[C@H](CO)[C@@H](O)[C@H](O)[C@H]2O)[C@H](O)[C@@H](O)[C@@H]1O | inactive |
| Cc1cc(C(C#N)c2ccc(Cl)cc2)c(Cl)cc1NC(=O)c1cc(I)cc(I)c1O (stereo not given) | inactive |
| CC(C)(C)c1csc(-c2cc3cc(OCc4ccccc4CC(=O)O)ccc3o2)n1 | inactive |
| O=[N+]([O-])c1cccc(C(F)(F)F)c1 | inactive |
| COC(=O)Nc1nc2ccc(C(=O)c3ccccc3)cc2[nH]1 | inactive |
| CCc1cccc(CC)c1NC(=O)CN(CC(=O)O)CC(=O)O | inactive |
| Cc1c2ccccc2c(C)c2c1ccc1ccccc12 | inactive |
| O=c1[nH]c2ccccc2n1CCCN1CCN(C(c2ccccc2)c2ccccc2)CC1 | 379 nM (active) |
| C#C[C@]1(OC(C)=O)CC[C@H]2[C@@H]3CCC4=C[C@@H](OC(C)=O)CC[C@@H]4[C@H]3CC[C@@]21C | inactive |
| CCN(CC)c1ccc2c(-c3ccc(S(=O)(=O)O)cc3S(=O)(=O)[O-])c3ccc(=[N+](CC)CC)cc-3oc2c1 | inactive |
| S=c1nccc[nH]1 | inactive |
| Nc1nc(N)nc(-c2cc(Cl)ccc2Cl)n1 | inactive |
| Oc1ccccc1O | inactive |
| Cc1cc(-n2nc3ccc(Cl)cc3n2)c(O)c(C(C)(C)C)c1 | inactive |
| Cc1cccc2cccnc12 | inactive |
| CC1=Nc2ccccc2C1(C)C | inactive |
| COC1=C(OC)C(=O)C(CCCCCCCCCCO)=C(C)C1=O | inactive |
| CCCCCCCCCCCCCC[N+](C)(C)Cc1ccccc1 | 993 nM (active) and 1.69 µM (active) and 1000 µM (active) |
